# Source: publication PMC11062922 (Nature Chemical Biology, 2023)
# Read-outs that look alike come from different tables or passages of the source.
# Experiments:
# FLT3 = system: FLT3; design: species or system human, MV4-11 + K-562 + COLO205 + SK-N-BE2 + OVCAR-8; conditions: read-out: apparent Kd, n = 1
# FLT4 = system: FLT4; design: species or system human, MV4-11 + K-562 + COLO205 + SK-N-BE2 + OVCAR-8; conditions: read-out: apparent Kd, n = 1
# PDGFRB = system: PDGFRB; design: species or system human, MV4-11 + K-562 + COLO205 + SK-N-BE2 + OVCAR-8; conditions: read-out: apparent Kd, compound concentrations: 100 nM and 1000 nM (sheet 'Samples'), n = 1
# PIP4K2C = system: PIP4K2C; design: species or system human, MV4-11 + K-562 + COLO205 + SK-N-BE2 + OVCAR-8; conditions: read-out: apparent Kd; compound concentrations: 100 nM and 1000 nM (sheet 'Samples'), CATDS: 0.16088368333560399; n = 1
# Q6ZSR9 = Q6ZSR9 (human, UniProt Q6ZSR9); design: species or system MV4-11 + K-562 + COLO205 + SK-N-BE2 + OVCAR-8; conditions: read-out: apparent Kd; compound concentrations: 100 nM and 1000 nM (sheet 'Samples'), CATDS: 0.15174967066440201; n = 1
# Sequence of Q6ZSR9 (Q6ZSR9 whole entry, looked up): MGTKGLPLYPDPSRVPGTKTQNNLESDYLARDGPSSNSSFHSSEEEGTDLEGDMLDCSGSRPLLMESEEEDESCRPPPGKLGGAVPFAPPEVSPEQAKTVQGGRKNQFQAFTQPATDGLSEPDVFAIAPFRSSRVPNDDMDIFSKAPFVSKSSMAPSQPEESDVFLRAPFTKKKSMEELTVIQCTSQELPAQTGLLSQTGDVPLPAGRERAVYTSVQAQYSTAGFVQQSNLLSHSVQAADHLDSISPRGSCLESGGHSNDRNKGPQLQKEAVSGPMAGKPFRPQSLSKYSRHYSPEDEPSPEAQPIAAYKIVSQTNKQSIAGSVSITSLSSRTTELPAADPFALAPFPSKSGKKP
# MAP3K1 = system: MAP3K1; design: species or system human, MV4-11 + K-562 + COLO205 + SK-N-BE2 + OVCAR-8; conditions: read-out: apparent Kd; compound concentrations: 100 nM and 1000 nM (sheet 'Samples'), CATDS: 0.23263789115969999; n = 1
# TTN = system: TTN; design: species or system human, MV4-11 + K-562 + COLO205 + SK-N-BE2 + OVCAR-8; conditions: read-out: apparent Kd; compound concentrations: 100 nM and 1000 nM (sheet 'Samples'), CATDS: 0.29545284543589501; n = 1
# ILK = system: ILK; design: species or system human, MV4-11 + K-562 + COLO205 + SK-N-BE2 + OVCAR-8; conditions: read-out: apparent Kd; compound concentrations: 100 nM and 1000 nM (sheet 'Samples'), CATDS: 0.155345852963269; n = 1
# MAP2K1 = system: MAP2K1; design: species or system human, MV4-11 + K-562 + COLO205 + SK-N-BE2 + OVCAR-8; conditions: read-out: apparent Kd; compound concentrations: 100 nM and 1000 nM (sheet 'Samples'), CATDS: 0.15695729249265; n = 1
# MYLK3 = system: MYLK3; design: species or system human, MV4-11 + K-562 + COLO205 + SK-N-BE2 + OVCAR-8; conditions: read-out: apparent Kd, compound concentrations: 100 nM and 1000 nM (sheet 'Samples'), n = 1
# TNIK = system: TNIK; design: species or system human, MV4-11 + K-562 + COLO205 + SK-N-BE2 + OVCAR-8; conditions: read-out: apparent Kd; compound concentrations: 100 nM and 1000 nM (sheet 'Samples'), CATDS: 0.18945964172461099; n = 1
# FGFR1 = system: FGFR1; design: species or system human, MV4-11 + K-562 + COLO205 + SK-N-BE2 + OVCAR-8; conditions: read-out: apparent Kd; compound concentrations:100 nM and 1000 nM (sheet 'Samples'); n = 1
# PIK3C2A = system: PIK3C2A; design: species or system human, MV4-11 + K-562 + COLO205 + SK-N-BE2 + OVCAR-8; conditions: read-out: apparent Kd; compound concentrations:100 nM and 1000 nM (sheet 'Samples'); n = 1
# GRK6 = system: GRK6; design: species or system human, MV4-11 + K-562 + COLO205 + SK-N-BE2 + OVCAR-8; conditions: read-out: apparent Kd; compound concentrations: 100 nM and 1000 nM (sheet 'Samples'), CATDS: 1; n = 1
# JAK2 = system: JAK2; design: species or system human, MV4-11 + K-562 + COLO205 + SK-N-BE2 + OVCAR-8; conditions: read-out: apparent Kd; compound concentrations: 100 nM and 1000 nM (sheet 'Samples'), CATDS: 0.29115403437322901; n = 1
# [1] = compound concentrations:100 nM and 1000 nM (sheet 'Samples')
compound,measurement,setting,value
CCS(=O)(=O)c1ccc(OC)c(Nc2ncc(-c3cccc(OC)c3)o2)c1 [GW580509X],potency estimated from few doses,FLT3; [1],1130 nM
COc1cc(Nc2ncc(-c3ccccc3)o2)cc(OC)c1OC [GW627512B],potency estimated from few doses,"FLT3; compound concentrations: 100 nM and 1000 nM (sheet 'Samples'), CATDS: 0.90210431278154302",20.2 nM
same,potency estimated from few doses,"FLT4; compound concentrations: 100 nM and 1000 nM (sheet 'Samples'), CATDS: 0.159173325469706",1850 nM
same,potency estimated from few doses,PDGFRB; CATDS: 0.20817935834978499,858 nM
same,potency estimated from few doses,PIP4K2C,1790 nM
same,potency estimated from few doses,Q6ZSR9,2170 nM
O=C(Nc1n[nH]c2nc(-c3ccco3)c(Br)cc12)c1ccc(CN2CCCC2)cc1.O=C(O)[C@H](O)[C@@H](O)C(=O)O [SB-742352-AC],potency estimated from few doses,"FLT3; compound concentrations: 100 nM and 1000 nM (sheet 'Samples'), CATDS: 0.23628807978612301",1550 nM
same,potency estimated from few doses,MAP3K1,1600 nM
same,potency estimated from few doses,PDGFRB; CATDS: 0.24481499220571501,1430 nM
same,potency estimated from few doses,TTN,1010 nM
COc1cc[nH]c1/C=C1\C(=O)Nc2ccccc21 [RO0272159-000],potency estimated from few doses,"FLT3; compound concentrations: 100 nM and 1000 nM (sheet 'Samples'), CATDS: 0.77308167829792795",55.1 nM
same,potency estimated from few doses,ILK,1910 nM
same,potency estimated from few doses,MAP2K1,1850 nM
same,potency estimated from few doses,MYLK3; CATDS: 0.17793919150823601,1280 nM
same,potency estimated from few doses,TNIK,1080 nM
COc1cc(OC)cc(-c2cc3cnc(N)nc3nc2NC(=O)NC(C)(C)C)c1 [PFE-PKIS_3],potency estimated from few doses,FGFR1,85.8 nM
same,potency estimated from few doses,FLT4; [1],1380 nM
same,potency estimated from few doses,PIK3C2A,2380 nM
O=C1Nc2ccccc2/C1=C/Nc1ccc2[nH]c(=O)[nH]c2c1 [GW284408X],potency estimated from few doses,"FLT3; compound concentrations: 100 nM and 1000 nM (sheet 'Samples'), CATDS: 0.54453262493036503",348 nM
same,potency estimated from few doses,MYLK3; CATDS: 0.46220060091739101,485 nM
c1ccc(-c2cnc3nccnn23)cc1 [AH20685XX],potency estimated from few doses,GRK6,2060 nM
Cl.NS(=O)(=O)c1cccc(Nc2cc(-c3ccc(F)cc3)n[nH]2)c1 [GW824645A_PKIS2],potency estimated from few doses,"FLT3; compound concentrations: 100 nM and 1000 nM (sheet 'Samples'), CATDS: 1",342 nM
COc1ccccc1Nc1ncc(-c2ccccc2)o1.Cl [GW577921A],potency estimated from few doses,"FLT3; compound concentrations: 100 nM and 1000 nM (sheet 'Samples'), CATDS: 0.90882717599339502",14.3 nM
same,potency estimated from few doses,JAK2,370 nM
same,potency estimated from few doses,PDGFRB; CATDS: 0.22396051882089299,1080 nM
